About 83,000 compounds went through this panel and 20% of them were active in at least one assay; those are over-represented in the sample as a whole.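 Percent growth is the endpoint: 0 to 100 indicates growth inhibition (40 means 60% inhibition), 0 means no net growth, and negative values indicate cell death.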 Active and inactive are the calls of the source. Rule for the calls: active = growth percent below 10; inactive = the rest.
Tests used:
Assay in all cases: NCI-60 one-dose screen, 48 h (100 = growth as untreated, 0 = no growth, -100 = all killed)
SK-MEL-2 melanoma = details: 10 µM unless noted
SN12C renal = details: 10 µM unless noted
UO-31 renal = details: 10 µM unless noted
ACHN renal = details: 10 µM unless noted
CAKI-1 renal = details: 10 µM unless noted
A498 renal = details: 10 µM unless noted
MOLT-4 leukemia = details: 10 µM unless noted
CCRF-CEM leukemia = details: 10 µM
TK-10 renal = details: 10 µM unless noted
EKVX NSCLC = details: 10 µM

Measured: growth

Cc1ccc(C(=O)C(Br)C(Br)c2ccccc2)cc1 (configuration not stated)
inactive: SK-MEL-2 melanoma 113% | SN12C renal 86.4% | UO-31 renal 66.9% | ACHN renal 44.3% | CAKI-1 renal 55.1% | A498 renal 75.6% | MOLT-4 leukemia 46%

CC(C)C(=O)c1ccc(Cl)s1
inactive: SK-MEL-2 melanoma 96.5% | SN12C renal 99.3% | UO-31 renal 79.1% | ACHN renal 104% | CAKI-1 renal 107% | A498 renal 79.6% | MOLT-4 leukemia 97.4%

COc1ccc2c(c1)/C(=C1/S/C(=N/c3nnc(C)s3)NC1=O)C(=O)N2Cc1ccc(Br)cc1
active: A498 renal 4.62%
inactive: SK-MEL-2 melanoma 25.6% | SN12C renal 43.4% | UO-31 renal 42.6% | ACHN renal 36.2% | CCRF-CEM leukemia 21.2% | MOLT-4 leukemia 20.7%

CCCCCCCCC1OC1CCCCCCCC(=O)O (configuration not stated)
inactive: SK-MEL-2 melanoma 103% | SN12C renal 94.5% | TK-10 renal 104% | CAKI-1 renal 100% | A498 renal 102% | CCRF-CEM leukemia 93% | MOLT-4 leukemia 104%

Br/C(=N\Nc1nn[nH]n1)c1ccccc1
inactive: SK-MEL-2 melanoma 90.9% | SN12C renal 98.7% | UO-31 renal 78.6% | ACHN renal 92.7% | CAKI-1 renal 92.5% | A498 renal 114% | MOLT-4 leukemia 105%

CCCC[N+](C)(N)CCCC
inactive: SK-MEL-2 melanoma 108% | SN12C renal 104% | UO-31 renal 91.7% | TK-10 renal 109% | CAKI-1 renal 94.4% | A498 renal 115% | MOLT-4 leukemia 94.6%

CCC(C)(CC)c1ccc(O)c(C)c1
inactive: SK-MEL-2 melanoma 82.2% | SN12C renal 102% | UO-31 renal 102% | ACHN renal 106% | CAKI-1 renal 109% | A498 renal 100% | MOLT-4 leukemia 106%

C[n+]1c2ccccc2c(Nc2ccc(NS(=O)(=O)CCCCN=C(N)N)cc2)c2ccc(N)cc21
active: MOLT-4 leukemia -13%
inactive: SK-MEL-2 melanoma 86.2% | SN12C renal 17.8% | UO-31 renal 50.2% | ACHN renal 24.1% | CAKI-1 renal 43.2% | A498 renal 50.8%

CC(=O)N1CCN(CCNC(=O)n2cc(-c3ccncc3)c(-c3cc(O)cc(Cl)c3)n2)CC1
inactive: EKVX NSCLC 112% | SN12C renal 94.4% | UO-31 renal 72.9% | TK-10 renal 62.5% | ACHN renal 76.9% | CAKI-1 renal 99% | A498 renal 93.1% | CCRF-CEM leukemia 71.6% | MOLT-4 leukemia 67.3%

C=C(C)C(C(=O)OCC)(C(=O)OCC)C(C)C
inactive: SK-MEL-2 melanoma 121% | UO-31 renal 100% | TK-10 renal 113% | ACHN renal 104% | CAKI-1 renal 105% | A498 renal 110% | CCRF-CEM leukemia 98.2% | MOLT-4 leukemia 114%

O=C(Nc1ccc(-n2cc(-c3ccncc3)c(-c3ccc(Cl)c(O)c3)n2)cc1)c1ccc(Cl)c(Cl)c1
active: CAKI-1 renal 0.324%
inactive: EKVX NSCLC 61.8% | SN12C renal 65.7% | UO-31 renal 14.8% | TK-10 renal 33% | ACHN renal 38.4% | A498 renal 83.8% | CCRF-CEM leukemia 40.2% | MOLT-4 leukemia 22.3%

CCCCCCCCCCCCCCCCNC(=S)N/N=C/c1ccc(O)cc1O
inactive: SK-MEL-2 melanoma 75.4% | UO-31 renal 49.8% | TK-10 renal 57.8% | ACHN renal 77% | CAKI-1 renal 55.9% | A498 renal 91.1% | MOLT-4 leukemia 48.5%

COC1=CC(c2ccc[nH]2)=N/C1=C\c1[nH]c(C)c(C(=O)CCCCC(=O)NC(C)(C)C)c1C
inactive: SK-MEL-2 melanoma 98% | UO-31 renal 18% | ACHN renal 71.8% | CAKI-1 renal 34.1% | CCRF-CEM leukemia 68.5% | MOLT-4 leukemia 21.2%
active: TK-10 renal -18.2%

C/C(=N\Nc1ccc(Cl)cn1)c1ccc2ccccc2n1
inactive: SK-MEL-2 melanoma 35.5% | TK-10 renal 56.3%
active: UO-31 renal 2.27% | ACHN renal 8.37% | CAKI-1 renal 7.16% | A498 renal -15.7% | CCRF-CEM leukemia 3.63% | MOLT-4 leukemia 3.63%

Cc1cc(CSc2ccc(Cl)cc2)ccc1N
active: CCRF-CEM leukemia 3.59%
inactive: SK-MEL-2 melanoma 99.7% | TK-10 renal 101% | ACHN renal 102% | CAKI-1 renal 95.1% | A498 renal 99.7% | MOLT-4 leukemia 49.7%

O=C1CSC(c2ccccc2Cl)N1c1nnc(-c2ccncc2)o1 (configuration not stated)
inactive: SK-MEL-2 melanoma 101% | UO-31 renal 90.8% | ACHN renal 94.3% | CAKI-1 renal 107% | A498 renal 72.4% | CCRF-CEM leukemia 102% | MOLT-4 leukemia 94.3%

Cc1cc2cn3c4ccc(O)cc4[nH]c(=O)c3c2cc1C
inactive: EKVX NSCLC 41.3% | SN12C renal 38.5% | ACHN renal 11.8% | A498 renal 18.6%
active: UO-31 renal 3.07% | TK-10 renal 0.912% | CAKI-1 renal -5.2% | CCRF-CEM leukemia -7.53% | MOLT-4 leukemia -18.2%

COc1cccc(NC(=O)NCCNc2nccc(-c3c(-c4ccc(F)cc4)nc4sccn34)n2)c1
inactive: EKVX NSCLC 98.6% | SN12C renal 72.8% | UO-31 renal 52.4% | TK-10 renal 76.2% | ACHN renal 44.9% | CAKI-1 renal 93.4% | A498 renal 77.1% | CCRF-CEM leukemia 67.5% | MOLT-4 leukemia 77.8%

N#Cc1ccc(OCc2nc(N)nc(N)c2-c2ccc(Cl)c(Cl)c2)cc1
inactive: SK-MEL-2 melanoma 29.8% | UO-31 renal 40.4% | TK-10 renal 40.9% | ACHN renal 19.4% | CAKI-1 renal 13.9% | A498 renal 38.5% | MOLT-4 leukemia 22.9%

O=C(Nc1ccc(Cl)c(Cl)c1)O/N=C\c1c(Cl)ccc([N+](=O)[O-])c1Cl
inactive: A498 renal 46%
active: SK-MEL-2 melanoma -4.77% | UO-31 renal -32.6% | TK-10 renal -97.2% | ACHN renal -59.5% | CAKI-1 renal 7.78% | CCRF-CEM leukemia -19.3% | MOLT-4 leukemia -32.9%

O=c1c2c(c3ccccc3n1-c1ccccc1)NC(=S)NC2c1ccc(Cl)cc1 (configuration not stated)
active: CCRF-CEM leukemia 7.43%
inactive: EKVX NSCLC 20% | SN12C renal 50.1% | UO-31 renal 47.6% | TK-10 renal 10.8% | ACHN renal 52.7% | CAKI-1 renal 33.2% | A498 renal 50.6% | MOLT-4 leukemia 25.4%

Nc1nc2cc(O)ccc2n2cc3c(F)cccc3c12
active: UO-31 renal 2.79% | TK-10 renal -12.5% | CAKI-1 renal -12.1% | MOLT-4 leukemia 3.96%
inactive: EKVX NSCLC 24.8% | SN12C renal 47% | ACHN renal 18.9% | A498 renal 41.5% | CCRF-CEM leukemia 58.4%

O=C(Nc1ccc(-n2cc(-c3ccncc3)c(-c3ccc(Cl)c(O)c3)n2)cc1)c1cc(C(F)(F)F)cc(C(F)(F)F)c1
inactive: EKVX NSCLC 97.4% | SN12C renal 74.7% | UO-31 renal 67.5% | TK-10 renal 65.4% | ACHN renal 54.3% | CAKI-1 renal 60.4% | A498 renal 87.7% | CCRF-CEM leukemia 72.9% | MOLT-4 leukemia 55.6%

COc1ccc(C(=O)NCCNc2nccc(-c3c(-c4ccc(F)cc4)nc4sccn34)n2)cc1
inactive: EKVX NSCLC 66.8% | SN12C renal 70% | UO-31 renal 34.3% | TK-10 renal 29.1% | ACHN renal 29.2% | CAKI-1 renal 43.6% | A498 renal 56.1% | CCRF-CEM leukemia 48.1% | MOLT-4 leukemia 59.8%

Oc1ccc([S+](c2ccc(O)cc2)c2ccc(O)cc2)cc1
inactive: SK-MEL-2 melanoma 117% | UO-31 renal 87.5% | TK-10 renal 115% | CAKI-1 renal 102% | A498 renal 71.3% | CCRF-CEM leukemia 100% | MOLT-4 leukemia 89.2%

O=C(Nc1ccc(-n2cc(-c3ccncc3)c(-c3ccc(Cl)c(O)c3)n2)cc1)c1ccc(Cl)c(C(F)(F)F)c1
inactive: EKVX NSCLC 35.2% | SN12C renal 66.6% | A498 renal 71.8%
active: UO-31 renal -37.3% | TK-10 renal -19.8% | ACHN renal -24.3% | CAKI-1 renal -33.5% | CCRF-CEM leukemia 3.34% | MOLT-4 leukemia -1.8%

O=c1c2c(c3ccccc3n1-c1ccccc1)NC(=S)NC2c1ccccc1 (configuration not stated)
inactive: EKVX NSCLC 97.1% | SN12C renal 90.4% | UO-31 renal 71.7% | TK-10 renal 226% | ACHN renal 96.1% | CAKI-1 renal 105% | A498 renal 102% | MOLT-4 leukemia 66.2%
active: CCRF-CEM leukemia -25%

COc1cc2cn3c4ccc(O)cc4[nH]c(=O)c3c2cc1OC
inactive: EKVX NSCLC 18.4% | SN12C renal 37%
active: UO-31 renal -32.2% | TK-10 renal -22.6% | ACHN renal -26% | CAKI-1 renal -51.7% | A498 renal -20.6% | CCRF-CEM leukemia 5.83% | MOLT-4 leukemia -9.94%

CCCCCSc1ccc2nc(NC(=O)OCC)sc2c1
inactive: SK-MEL-2 melanoma 45.5% | UO-31 renal 38.3% | TK-10 renal 49.7% | ACHN renal 39.7% | CAKI-1 renal 27.6% | CCRF-CEM leukemia 12.4% | MOLT-4 leukemia 26.5%
active: A498 renal -0.27%

CN1CCN(Cc2ccc(NC(=O)c3cncc(C#Cc4c(N)ncc5ccc(F)cc45)c3)cc2C(F)(F)F)CC1
inactive: TK-10 renal 11.5% | CAKI-1 renal 25.2% | A498 renal 15%
active: SK-MEL-2 melanoma -33% | UO-31 renal -78.9% | ACHN renal -93.6% | CCRF-CEM leukemia 0.436% | MOLT-4 leukemia 9.77%

Reference: PubChem BioAssay (NCI)
